# Measurements reported in PubChem BioAssay (Tox21).
# “And” between values parts separate entries of the source, which are not always exact repeats. Equal values may be shown once. Records with an inconclusive call do not appear. More than one record can exist for a structure, and the calls need not agree. The source made the active and inactive calls. Calls come from the whole dose curve; as a rule, active = well fitted activation curve with a large enough effect in the repeat runs; inconclusive = weak or mixed curves; inactive = flat fitted curve, though single readings scatter. Starred links: 1 amine or outer side, 2 acyl side, 3 side chain; linkers in the order of their positions; H or OH if unused. Positions of bridges follow the written chain, without caps; N, C: chain ends. Non-standard residues stand in square brackets, D forms with d. Residues, ends and D or L forms follow the SMILES beside them. Chains are numbered I, II in the order given. Actinocin(9to1) = Cc1c2oc3c(C)ccc(C(=O)[*:1])c3nc-2c(C(=O)[*:2])c(N)c1=O; NMeV = CN[C@H](C(=O)O)C(C)C; Sar = CNCC(=O)O
# Assay: A CellTox Green Cytotoxicity Assay to monitor cytotoxicity in HepG2 cells - 32 hour (AID 1224883); note: nearly all actives have a fitted effect of over 50% in size
# Details: CellTox Green fluorescence; series mostly up to 76.8 µM; cytotoxicity increase: at the top concentration
# Description: National Center for Advancing Translational Sciences [NCATS]
# NIH Chemical Genomics Center [NCGC]
# U.S. Environmental Protection Agency [EPA]
# National Institutes of Environmental Health Sciences [NIEHS]
# National Toxicology Program [NTP]
# Cell-based models are critical for drug discovery. Determining the natural cytotoxic effects resulting from test compounds is an essential research activity. A CellTox Green Cytotoxicity Assay to monitor cytotoxicity in real time of continues cell culture during 40 hours of the compound treatment was used to screen Tox21 10K library compounds in HepG2 cells. CellTox Green Cytotoxicity Assay is a nonlytic, homogeneous, biofluorescent method to measure cytotoxicity in cell culture after experimental manipulation. The assay system uses a proprietary asymmetric cyanine dye that is excluded from viable cells but preferentially stains the dead cell's DNA. […] Viable cells produce no appreciable increases in fluorescence. Therefore, the fluorescence signal produced by the binding interaction with dead cell DNA is proportional to cytotoxicity.
# The mixture of HepG2 cell suspension and reagents were dispensed at 600cells/6 ul/well in 1536-well tissue culture treated black solid bottom plates using a Multidrop dispenser. After the assay plates were incubated at a 37 C/5% CO2 incubator for 5 hours, 23 nL of compounds dissolved in DMSO, positive and negative controls was transferred to the assay plate by a pintool work station. The plates were incubated at 37 C for 40 hours. The fluorescence intensity were measured at 0h, 8h, 16h, 24h, 32h and 40h time points using ViewLux plate reader during compound treatment.
# % is set by controls: 0 for no effect and ±100 for the full control effect; potency is the fitted concentration of half-maximal effect.
Structure (SMILES),Potency,cytotoxicity increase
CCCCCCCCCCCCc1ccccc1O,19.5 µM (active),–
CCC(C)(C)C(=O)O[C@H]1C[C@@H](C)C=C2C=C[C@H](C)[C@H](CC[C@@H]3C[C@@H](O)CC(=O)O3)[C@H]21,38.9 µM (active) and 9.52 µM (active),–
COC(=O)/C=C/c1ccccc1,inactive,–
C=CC(=O)OCCCCCCOC(=O)C=C,–,4.82% (inactive)
CC(COc1ccccc1)N(CCCl)Cc1ccccc1 (stereo not given),55.5 µM (active),–
CC(C)(C)NC(=O)[C@@H]1CN(Cc2cccnc2)CCN1C[C@@H](O)C[C@@H](Cc1ccccc1)C(=O)N[C@H]1c2ccccc2C[C@H]1O,inactive,–
CC(C)CCOCc1ccccc1,–,7.57% (inactive)
Nc1cc(S(=O)(=O)O)cc2cc(S(=O)(=O)O)cc(O)c12,inactive,–
CC1=C(C=O)C(C)(C)CC=C1,–,-20.4% (inactive)
Oc1c(Cl)cc(Cl)c(Cl)c1Cc1c(O)c(Cl)cc(Cl)c1Cl,inactive and 38.9 µM (active),–
O=C(Oc1ccccc1)c1ccccc1O,–,23.8% (inactive)
O=C(O)c1cccc(C(=O)O)c1,inactive,–
CC[C@H]1CN2CCc3cc(OC)c(OC)cc3[C@@H]2C[C@@H]1C[C@H]1NCCc2cc(OC)c(OC)cc21,49.2 µM (active) and 21.3 µM (active),–
Nc1ccc(O)cc1,–,1.99% [at 35.3 µM] (inactive)
CC1COc2c(N3CCN(C)CC3)c(F)cc3c(=O)c(C(=O)O)cn1c23 (stereo not given),–,-1.7% [at 35.3 µM] (inactive)
NC(N)=NC(=O)Cc1c(Cl)cccc1Cl,–,-6% [at 35.3 µM] (inactive)
NCCO,inactive,–
CC(C)(C)c1ccccc1,–,-7.02% (inactive)
CCCCC(CC)COC(=O)CC(C(=O)OCC(CC)CCCC)S(=O)(=O)O (stereo not given),42 µM (active) and 43.6 µM (active),–
CC[C@]1(O)C[C@@H]2CN(CCc3c([nH]c4ccccc34)[C@@](C(=O)OC)(c3cc4c(cc3OC)N(C)[C@H]3[C@@](O)(C(=O)OC)[C@H](OC(C)=O)[C@]5(CC)C=CCN6CC[C@]43[C@@H]65)C2)C1,–,11.3% [at 35.3 µM] (inactive)

Structure (SMILES),Potency,cytotoxicity increase
CCCCCCCCCCCCCC[P+](CCCC)(CCCC)CCCC,19.4 µM (active) and 15.5 µM (active),–
NC(Cc1ccc(Cl)cc1)C(=O)O (stereo not given),–,-4.66% [at 0.29 µM] (inactive)
NNCCc1ccccc1,–,-6.22% [at 35.3 µM] (inactive)
CC(=O)C1=C(C)[C@@H]2C[C@@]3(C1)[C@H](C)CC[C@H]3C2(C)C,–,28.7% (inactive)
[Cl][In]([Cl])[Cl],–,-18.7% (inactive)
Cc1ccc(-c2cc(C(F)(F)F)nn2-c2ccc(S(N)(=O)=O)cc2)cc1,48.8 µM (active) and 49 µM (active),–
CCCOC(=O)c1cc(O)c(O)c(O)c1,inactive,–
"Cc1c2oc3c(C)ccc(C(=O)N[C@@H]4C(=O)N[C@H](C(C)C)C(=O)N5CCC[C@H]5C(=O)N(C)CC(=O)N(C)[C@@H](C(C)C)C(=O)O[C@@H]4C)c3nc-2c(C(=O)N[C@@H]2C(=O)N[C@H](C(C)C)C(=O)N3CCC[C@H]3C(=O)N(C)CC(=O)N(C)[C@@H](C(C)C)C(=O)O[C@@H]2C)c(N)c1=O (I: T[dV]P[Sar][NMeV] / II: T[dV]P[Sar][NMeV]; ester I:1-I:C, II:1-II:C; linker I:N-II:N via Actinocin(9to1))",0.0213 µM (active),–
O=C1NCC2(CCN(CCc3ccccc3)CC2)O1,–,-19.9% [at 35.3 µM] (inactive)
CCN(CC)CCOc1ccc(/C(=C(\Cl)c2ccccc2)c2ccccc2)cc1,17.7 µM (active) and 21.3 µM (active),–
O=C1CC2(CCCC2)CC(=O)N1CCCCN1CCN(c2ncccn2)CC1,43.6 µM (active) and inactive,–
C=C(C)C(=O)O,inactive,–
CCCC(=O)c1ccccc1,–,-0.842% (inactive)
COc1cc(C(=S)N2CCOCC2)ccc1O,–,-20.6% [at 35.3 µM] (inactive)
O=C(O[C@@H]1Cc2c(O)cc(O)cc2O[C@@H]1c1cc(O)c(O)c(O)c1)c1cc(O)c(O)c(O)c1,–,-67.2% (inactive)
O=C(O)c1cc(Cl)cc(Cl)c1,–,4.71% (inactive)
BrC1CCC(Br)C(Br)CCC(Br)C(Br)CCC1Br (stereo not given),inactive,–
CCN(CC)C(=S)SSC(=S)N(CC)CC,8.25 µM (active),–
CCN(CC)c1ccc2c(C)cc(=O)oc2c1,inactive,–
COc1ccc(CCN2CCC(Nc3nc4ccccc4n3Cc3ccc(F)cc3)CC2)cc1,19.9 µM (active) and 9.52 µM (active),–
